In ChEMBL document CHEMBL4296182, “CO-ADD screening of NIH NCI Diversity Set V” one finds Inhibition data, which are given here for 23 compounds.

Assay [1] has as its system Staphylococcus aureus. The assay can be described thus: Antibacterial activity against Staphylococcus aureus MRSA ATCC 43300 (CO-ADD:GP_020); MIC in CAMBH media using NBS plates, by Resazurin F(560/590). The assay is classed as functional. To be noted: Concentration 20 uM, ASSAY_TEST Inhibition of Bacterial Growth, detection method Resazurin, Fluorescence (ex560/em590), MEDIA CAMHB, plate type 384well, CORNING #3640, time 18 hr.

The subject of assay [2] is Acinetobacter baumannii. The assay can be described thus: Antibacterial activity against Acinetobacter baumannii ATCC 19606 (CO-ADD:GN_034); MIC in CAMBH media using NBS plates, by Resazurin F(560/590). The conditions noted are these: Concentration 20 uM, ASSAY_TEST Inhibition of Bacterial Growth, detection method Resazurin, Fluorescence (ex560/em590), MEDIA CAMHB, plate type 384well, CORNING #3640, time 18 hr. The assay is classed as functional. (The colour change of resazurin is a common sign of viable cells or microbes.)

Assay [3] has as its system Escherichia coli. Briefly: Antibacterial activity against Escherichia coli ATCC 25922 (CO-ADD:GN_001); MIC in CAMBH media using NBS plates, by Resazurin F(560/590). The assay is classed as functional. The conditions noted are these: Concentration 20 uM, ASSAY_TEST Inhibition of Bacterial Growth, detection method Resazurin, Fluorescence (ex560/em590), MEDIA CAMHB, plate type 384well, CORNING #3640, time 18 hr.

The subject of assay [4] is Klebsiella pneumoniae. To be noted: Concentration 20 uM; ASSAY_TEST Inhibition of Bacterial Growth; detection method Absorption (OD600); MEDIA CAMHB; plate type 384well; NBS; CORNING #3640; time 18 hr.
The test system of assay [5] is Candida albicans. The conditions noted are these: 20 µM.
Assay [6] has as its system Cryptococcus neoformans. To be noted: Concentration 20 uM; ASSAY_TEST Inhibition of Fungal Growth; detection method Resazurin; Absorption (OD600-OD570); plate type 384well; NBS; CORNING #3640.

Usually Inhibition stands for the change of the read-out against control, counted positive when it falls.

SMILES strings stand for the structures. For part of these data: Measured potencies and affinities stand elsewhere.

Regarding `C=CCNC(S)=NCC`, the Inhibition in assay [1] is 0.32%; in assay [2], -1.02%; in assay [3], 11.35%; in assay [4], 13%; in assay [5], 0.61%; in assay [6], -1.87%.
As to `N#CC1=CC2CN(Cc3ccccc3)C1C1C(=O)N(c3ccccc3)C(=O)C21` (stereo not drawn), the Inhibition in assay [1] is -0.51%; in assay [2] it was 3.07%; in assay [3], -13.61%; in assay [4] it was 5.72%; in assay [5], 9.06%; in assay [6], 18.01%.
For `C=CCNc1ncnc2sc(SC)nc12`, the Inhibition in assay [1] was -6.85%; in assay [2], 14.45%; in assay [3] it was 5.94%; in assay [4], 7.44%; in assay [5], 10.1%; in assay [6], -10.12%.
`Nc1ccc(C(=O)C(=O)c2ccc(N)cc2)cc1`: the Inhibition in assay [1] was -28.54%; in assay [2] it was -4.51%; in assay [3], -16.8%; in assay [4], 1.88%; in assay [5] it was 2.62%; in assay [6] it was 25.61%.
Regarding `O=C(O)CCc1cccnc1`, the Inhibition in assay [1] was 18.41%; in assay [2] it was -3.93%; in assay [3], 16.49%; in assay [4] it was 14.5%; in assay [5], 1.32%; in assay [6], -2.51%.
On to `COc1ccc(C(C)=O)cc1CO/N=C1\CSCc2ccccc21`, for which the Inhibition in assay [1] was 16.78%; in assay [2], 9.55%; in assay [3] it was 4.94%; in assay [4], 9.39%; in assay [5], 18.6%; in assay [6], -2.91%.
As to `COC(=O)C1(C(=O)OC)C2C(=O)C3C(C21)C3(C(=O)OC(C)(C)C)C(=O)OC(C)(C)C` (stereo not drawn), the Inhibition was 5.34% in assay [1]; -10.49% in assay [2]; 12.49% in assay [3]; 9.29% in assay [4]; 0.63% in assay [5]; -1.86% in assay [6].
As for `O=C(O)CCNC1CCCCC1`, the Inhibition in assay [1] was 7.12%; in assay [2], -7.34%; in assay [3] it was 6.52%; in assay [4], 12.82%; in assay [5], 3.1%; in assay [6], -1.65%.
As to `CC1(C)CC[C@]2(C(=O)n3ccnc3)CC[C@]3(C)[C@H](C(=O)C=C4[C@@]5(C)C=C(C#N)C(=O)C(C)(C)[C@@H]5CC[C@]43C)[C@@H]2C1`, the Inhibition in assay [1] was -14.27%; in assay [2] it was -18.52%; in assay [3] it was 7.42%; in assay [4], 10.75%; in assay [5], 4.81%; in assay [6], -0.45%.
As for `CC(=O)NC1(C(=O)O)CCCC1`, the Inhibition was 8.27% in assay [1]; -6.77% in assay [2]; 8.7% in assay [3]; 15.18% in assay [4]; 4.3% in assay [5]; 0.8% in assay [6].
On to `OC(COc1cccc2ccccc12)CN1CCN(c2ccccc2Cl)CC1` (stereo not drawn), for which the Inhibition in assay [1] was -4.97%; in assay [2], 8.91%; in assay [3], -13.55%; in assay [4] it was 3.22%; in assay [5] it was 3.81%; in assay [6] it was -4.59%.
Regarding `NNC(=O)Cc1cc(O)[nH]n1`, the Inhibition in assay [1] was 0.66%; in assay [2] it was -1.89%; in assay [3], 4.91%; in assay [4] it was -1.33%; in assay [5] it was 1.93%; in assay [6], -9.5%.
For `O=C1NC(=S)S/C1=C\c1ccccc1C(=O)O`, the Inhibition in assay [1] is -3.3%; in assay [2] it was -13.4%; in assay [3] it was 1.72%; in assay [4], 11.85%; in assay [5], 14.4%; in assay [6], -5.59%.
As for `OCCN1CCSC1=S`, the Inhibition is 15.14% in assay [1]; -9.39% in assay [2]; 8.07% in assay [3]; 16.39% in assay [4]; 1.12% in assay [5]; -6.82% in assay [6].
`O=C1NC(=O)C(Cc2ccccc2)(c2cccnc2)N1` (stereo not drawn): the Inhibition in assay [1] was 33.81%; in assay [2] it was 2.65%; in assay [3], 15.22%; in assay [4], 9.85%; in assay [5], 7.24%; in assay [6] it was 16.94%.
Take `CSc1c(N(C)C)c(=O)c1=S`: the Inhibition in assay [1] was -5.31%; in assay [2], -13.14%; in assay [3] it was 11.42%; in assay [4], 6.17%; in assay [5], 1.7%; in assay [6], -16.36%.
With `Cc1nc(Br)c(Br)c(C)c1Br`, the Inhibition in assay [1] is 1.89%; in assay [2], -12.31%; in assay [3] it was 7.33%; in assay [4], 11.41%; in assay [5], 4.5%; in assay [6], -9.77%.
Regarding `OC(C#Cc1ccccc1)(c1ccccc1)c1ccccc1`, the Inhibition is 14.7% in assay [1]; 1.28% in assay [2]; -2.05% in assay [3]; 4.96% in assay [4]; 3.27% in assay [5]; -7.2% in assay [6].
`Oc1ncnc(CN2CCCCC2)c1O`: the Inhibition is 7.4% in assay [1]; 1.82% in assay [2]; 7.79% in assay [3]; 2.35% in assay [4]; -1.92% in assay [5]; -11.85% in assay [6].
For the compound `CSc1ncc2ncn(C3OC(CO)C(O)C3O)c2n1` (stereo not drawn), the Inhibition in assay [1] was 5.7%; in assay [2] it was 9.73%; in assay [3] it was -9.56%; in assay [4], 13.33%; in assay [5] it was 3.06%; in assay [6] it was -1.46%.
For `CC(C)(C)NC1=NCCNC(c2ccccc2)=C1.CS(=O)(=O)O`, the Inhibition is -3.88% in assay [1]; 8.25% in assay [2]; 7% in assay [3]; 11.55% in assay [4]; 1.18% in assay [5]; -14.32% in assay [6].
In the case of `COC(=O)c1ccc(C(=O)OC)c(O)n1`, the Inhibition in assay [1] is 3.27%; in assay [2], 9.07%; in assay [3], 2.76%; in assay [4], 7.35%; in assay [5], 0.7%; in assay [6], -5.98%.
As for `CCCc1nc(NC(=O)c2ccccc2)nc(NC(=O)c2ccccc2)n1`, the Inhibition in assay [1] was -10.01%; in assay [2] it was -7.86%; in assay [3], 8.74%; in assay [4], 10.41%; in assay [5], 3.97%; in assay [6], -9.1%.
